# Measured values published in the OligoGym collection.
# Target: RANGAP1
# Assay: pooled miR-30 sensor sort-seq; sequence = guide strand
# Conditions: shRNA
# Note: reference of the scale not given here.
row,Sequence,sensor-assay potency score (higher = more potent)
1,TTGAGTTTGAGGCTCTTGCCTT,-0.514
2,TTTCCGGTGACATTCGGTCAGA,-1.19
3,TTCAACTCCGACTTCTTCTCTA,0.789
4,TAATCACATCTTTAGCATCTTC,-0.22
5,TTGAACACAGATGACACCTTTA,-0.0745
6,TTGGAGTTGAAGGACGAGGAGT,-0.814
7,TTAGGGTCCAGAATCTTCCGTG,0.289
8,TTCACTCTTGAGCAGACCCATG,-1.41

# Target: RASGEF1A
# Assay: as above
# Conditions: shRNA
row,Sequence,sensor-assay potency score (higher = more potent)
1,TTGCAGAAGTTGCTGGACGGGT,-0.613
2,TTCTTGTCCTTCTCGAAAGGAC,-0.791
3,ATGAAGAACTCCAACATGCGGG,-0.48
4,AAACTTGGCTGTCTTGACCTTG,-0.781
5,TGTTTCTTCTTCACCACCCGGC,0.377
6,TAGGTCTTGGTCAGGTCCCCTC,-1
7,AAGGTGAAGATGTACGTCCTAT,0.212
8,TGAAGAACTCCAACATGCGGGT,-0.41
9,TTTTTCCATGTGGTTCTCGGGA,-0.794
10,TTCAGGAGCTGCACGATCTTGG,-0.661
11,AATCTTCTTGTCCTTCTCGAAA,-1.91
12,TGAATCTTCTTGTCCTTCTCGA,0.828

# Target: RASGEF1C
# Assay: as above
# Conditions: shRNA
row,Sequence,sensor-assay potency score (higher = more potent)
1,TTCCACGTGGGTCAGCTGCTGG,-1.01
2,TTTTTCTGTTTGGTTCTCTGGG,0.0788
3,TTTCTCGGGGTAGTAGTCGGCT,-0.879
4,TTTCACATAAGCCTCCAGGTTG,-0.649
5,TAGCACAGCCTGTTGAACCATT,-1.09
6,TGAACCATTTCACATAAGCCTC,-1.38
7,TTAGAGCTTTCCATCTTTCTTT,-0.12
8,TCTCACTTTCGTAAGAAGCCAA,-0.537
9,TTTTCTGTTTGGTTCTCTGGGC,-0.505
10,ATGAAGAACTCAATCACCTGGG,0.211
11,TGTAGTTGCAGAAATTCCCCGT,0.202
12,ATGACAATCTTCTCTCGGCTGC,-0.296

# Target: RASGRP2
# Assay: as above
# Conditions: shRNA
row,Sequence,sensor-assay potency score (higher = more potent)
1,TTGTTGGTAGATGTGGAGCAGC,-1.12
2,TTGGTAGATGTGGAGCAGCTTG,-1.27
3,TTCTTGGTCTAGCAGAGCCTTC,-1.75
4,TACTGATCCAGAGACACCGTGA,0.0565
5,TCTATGTCGATTAGGCTGCTGT,-0.615
6,TTAGGCTGCTGTGCCGTCGGTT,-0.65
7,TCAAACAACAGGGACATCTTGC,-0.201
8,TAGTCCTGAAACAGGATCTTGC,-0.808
